Screening data as filed in PubChem.
A selection: hits, their analogues and other compounds. The true share with any hit is near 1.6%.
KCNQ2 block: blocks the rat KCNQ2 potassium channel | O88943 | CHO-K1 KCNQ2, FluxOR thallium flux, 20 min; active compounds read low | B-score at 10 µM | hit rate 1.1% among 310,000 | AID 2156;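 active = fluorescence ratio B-score at most minus 3 library SDs, with starting brightness B-score within 2 library SDs, cut at about -5.5 in these data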
KCNQ2 pot: potentiators of rat KCNQ2 potassium channel; hit rate 0.54% among 310,000; AID 2239; B-score at 10 µM; CHO-K1 KCNQ2, FluxOR thallium flux fluorescence; active compounds read high; O88943;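 active = fluorescence ratio B-score at least 3 SD of library B-scores, with initial fluorescence B-score within 3 of them, cut at about 5.3 in these data; same plate scores as AID 2156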;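 also: B-score of peak minus minimum over baseline fluorescence ratio after K+ and Tl+ stimulus; positive B-score means potentiation of KCNQ2 with more thallium influx and brighter signal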
Kir21 confirm: confirmation of mouse Kir2.1 potassium channel inhibitors; shares compounds with KCNQ2 pot; Kir2.1-expressing cells, FluxOR thallium flux fluorescence; active compounds read low; Tl flux remaining, % of negative control (active compounds read low), % at 10 µM; hit rate 41% among 2,300;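 active = Primary-screen hit whose thallium flux fell at least 3 control SD below untreated wells in both duplicates, with normal baseline fluorescence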;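 also: 0% = blank wells without stimulus and 100% = stimulated no-compound controls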
HEK293 Tl flux: counter-screen for Kir2.1 inhibitors: effect in parental HEK293 cells. FluxOR signal as % of negative control (100 = no effect), % at 10 µM. hit rate 19% among 2,300. FluxOR thallium flux fluorescence; 0% = unstimulated blank wells. shares compounds with KCNQ2 pot;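 active = dye signal at least 3 control SD above or below untreated wells in both duplicates, raw fluorescence within 3, either direction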;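 also: percent is based on the flux ratio of peak minus minimum fluorescence over baseline F0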
CHO-K1 Tl ctr: parental CHO-K1 activity in KCNQ2 potentiator counter-screen; activity increase over 3SD of controls, % at 10 µM; AID 2282; parental CHO-K1 cells, FluxOR thallium flux fluorescence; zero = vehicle mean+3SD, 100% = vehicle-minus-blank window; hit rate 43% among 1,200; shares compounds with KCNQ2 pot;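 active = signal rise of at least 3 SD above the untreated control mean, in both duplicate wells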;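 also: counter screen of KCNQ2 potentiator hits so any rise reflects channel-independent effects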
KCNQ1 sel pot: human KCNQ1 counter-target activity of KCNQ2 potentiators | activation over 3SD threshold, % at 10 µM | CHO KCNQ1 stable, FluxOR thallium flux fluorescence; beyond 3SD, as % of vehicle-control signal | shares compounds with KCNQ2 pot | hit rate 28% among 1,200;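 active = fluorescence ratio rise of at least 3 SD of vehicle wells above their mean, in both replicate wells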;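 also: 0% = vehicle mean plus 3 SD and 100% = vehicle minus unstimulated blank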
KCNQ2 pot conf: rat KCNQ2 channel potentiator confirmation. CHO-KCNQ2 cells, FluxOR thallium flux fluorescence. shares compounds with KCNQ2 pot. potentiation, less the hit threshold, % at 10 µM. hit rate 68% among 1,200;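 active = fluorescence ratio rising 3 SD or more over the vehicle control mean in both replicates, plus primary screen hit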;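 also: peak minus minimum thallium fluorescence divided by baseline after K/Tl stimulus; 0% = vehicle mean plus 3 SD and 100% = vehicle minus unstimulated blank difference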
Kir21 spec: selectivity of KCNQ2 potentiators: effect on mouse Kir2.1; shares compounds with KCNQ2 pot; HEK293 Kir2.1, FluxOR thallium flux fluorescence; activity over 3SD threshold, % at 10 µM; hit rate 2% among 1,200;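 active = fluorescence ratio rise of at least 3 SD above the vehicle-control mean, seen in both replicates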;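 also: 0% = vehicle mean plus 3 SD and 100% = vehicle minus no-stimulus blank window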
KCNQ2 W236L pot: potentiates the retigabine-insensitive rat KCNQ2 W236L mutant channel | shares compounds with KCNQ2 pot | CHO KCNQ2-W236L, automated patch clamp current | current increase over 3SD of negative controls (%), active compounds read high, % at 25 µM | hit rate 10% among 940;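 active = current increase at least 3 SD of the untreated controls above them in both duplicate recordings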
Target sequence (O88943 whole entry W236L, looked up): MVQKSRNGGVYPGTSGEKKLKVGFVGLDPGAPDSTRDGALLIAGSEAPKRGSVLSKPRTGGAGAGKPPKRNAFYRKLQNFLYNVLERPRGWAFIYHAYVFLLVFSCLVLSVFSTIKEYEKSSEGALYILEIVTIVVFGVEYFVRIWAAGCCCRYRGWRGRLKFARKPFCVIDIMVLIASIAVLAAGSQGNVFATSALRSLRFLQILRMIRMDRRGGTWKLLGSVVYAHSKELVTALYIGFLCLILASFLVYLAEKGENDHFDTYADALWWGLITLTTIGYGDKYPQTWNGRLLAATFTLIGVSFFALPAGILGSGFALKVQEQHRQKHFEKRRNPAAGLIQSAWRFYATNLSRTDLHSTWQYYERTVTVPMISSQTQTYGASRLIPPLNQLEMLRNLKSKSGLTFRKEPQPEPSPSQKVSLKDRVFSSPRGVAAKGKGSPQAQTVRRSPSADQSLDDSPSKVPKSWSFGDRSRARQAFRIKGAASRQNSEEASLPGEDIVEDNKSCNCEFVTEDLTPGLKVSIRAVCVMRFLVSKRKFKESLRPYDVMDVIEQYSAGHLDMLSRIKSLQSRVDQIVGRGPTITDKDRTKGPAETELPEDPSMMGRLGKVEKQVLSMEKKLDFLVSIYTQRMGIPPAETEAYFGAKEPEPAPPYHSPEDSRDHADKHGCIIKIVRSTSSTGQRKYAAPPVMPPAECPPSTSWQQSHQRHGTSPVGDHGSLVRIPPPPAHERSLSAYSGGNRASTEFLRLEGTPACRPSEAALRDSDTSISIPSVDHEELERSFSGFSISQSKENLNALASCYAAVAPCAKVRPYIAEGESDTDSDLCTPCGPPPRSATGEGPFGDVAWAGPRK
The depositor's hits bear a star; i = inactive; nt = not tested or not shown.

SMILES | KCNQ2 block | KCNQ2 pot | Kir21 confirm | HEK293 Tl flux | others
CCOc1cc(CNCc2ccccc2)ccc1OCc1ccc(Cl)cc1 | i | nt | nt | nt
Cc1ccc(C)c(-c2cc(C(=O)NCc3cccs3)c3ccccc3n2)c1 | i | 15.8* | i | 72.5%* | CHO-K1 Tl ctr=8.2*;KCNQ1 sel pot=-14.1;KCNQ2 pot conf=31.7*;Kir21 spec=-37.2;KCNQ2 W236L pot=i
O=C(COC(=O)Cc1c[nH]c2ccccc12)Nc1ccccc1 | i | nt | nt | nt
CSCCC(NS(=O)(=O)c1cccs1)C(=O)NCc1ccccc1 (centres undefined) | i | 3.22 | nt | nt
COCCCn1c(=S)[nH]c2sc3c(c2c1=O)CCCS3 | i | 7.23* | i | 285.0%* | CHO-K1 Tl ctr=-31.2;KCNQ1 sel pot=46.8*;KCNQ2 pot conf=23.9*;Kir21 spec=-27.9;KCNQ2 W236L pot=i
Cc1ccc(NC(=O)COc2ccccc2CNC(C)(C)CC(C)(C)C)cc1 | i | nt | 43.5%* | i
CC(=O)c1ccc(N2Cc3ccccc3/C2=N\C(=O)Nc2ccc(Cl)cc2)cc1 | i | 1.79 | nt | nt
COc1cc(C(C)=O)ccc1OCC(=O)c1cc(C)n(C2CC2)c1C | i | nt | nt | nt
CC(C)CNC(=S)NC(=O)c1ccc([N+](=O)[O-])cc1 | i | 1.81 | nt | nt
CCN(CC)C(=S)Sc1c(-c2ccccc2)c2cc(Cl)ccc2[nH]c1=O | i | nt | nt | nt
CC(=O)N(CC(=O)O)c1ccccc1 | i | 0.66 | nt | nt
COC(=O)c1cnn(-c2ccc(Cl)cc2)c1/C=N/NC(N)=S | i | nt | nt | nt
Cc1ccc(Oc2ccccc2NC(=O)CN2C(=O)NC3(CCCC3)C2=O)cc1 | i | 6.35* | i | i | CHO-K1 Tl ctr=26.0*;KCNQ1 sel pot=22.3*;KCNQ2 pot conf=13.2*;Kir21 spec=-35.8;KCNQ2 W236L pot=i
C=CCn1c(COc2ccc(Cl)cc2)nnc1SCC(=O)N/N=C/c1cccc(O)c1 | i | 1 | nt | nt
NS(=O)(=O)c1ccc(CNC(=O)CNC(=O)c2ccc(Br)o2)cc1 | i | 0.3 | nt | nt
O=C1NC(=Nc2ccccc2Cl)S/C1=C\c1ccc(C(=O)O)cc1 | i | nt | nt | nt
O=C(CCC(=O)c1cccs1)NCC(=O)Nc1ccc(F)c(F)c1F | i | 0.5 | nt | nt
Cc1[nH]n(-c2ccccc2)c(=O)c1C(=O)c1ccccc1 | i | nt | nt | nt
Cc1cc(Oc2ccc(N)cn2)cc(C)c1Cl | i | 0.02 | nt | nt
CC(=O)c1ccc(-n2c(C)ccc2-c2ccccc2)cc1 | i | nt | nt | nt
COc1cccc(NC(=O)C2CCN(C(=O)[C@@H]3Cc4ccccc4CN3)CC2)c1 | i | 0.93 | nt | nt
Cc1ccccc1NC(=O)c1ccc(Cn2cc([N+](=O)[O-])cn2)o1 | i | 0.72 | nt | nt
CCOC(=O)c1c(C)[nH]c(C)c1S(=O)(=O)NCc1ccccc1OCC | i | nt | nt | nt
COc1ccc(CCN2CCCC(CN(C)Cc3cc(OC)ccc3OC)C2)cc1 (centres undefined) | i | 1.5 | nt | nt
CC(C)(C)CC(=O)Nc1ccc(Nc2ccccc2)cc1 | i | 6.32* | i | i | CHO-K1 Tl ctr=132.9*;KCNQ1 sel pot=-20.7;KCNQ2 pot conf=15.9*;Kir21 spec=-40.2;KCNQ2 W236L pot=i
SMILES | KCNQ2 block | KCNQ2 pot | Kir21 confirm | HEK293 Tl flux | others
CCn1c2ccccc2c2cc(NC(=O)C(C)Oc3ccccc3)ccc21 (centres undefined) | i | nt | nt | nt
O=C(CC12CC3CC(CC(C3)C1)C2)Nc1ccc(C(=O)O)cc1 | i | nt | nt | nt
Cc1ccc(C(C)NC(=O)c2cccs2)cc1C (centres undefined) | i | 8.51* | i | i | CHO-K1 Tl ctr=-8.9;KCNQ1 sel pot=12.8*;KCNQ2 pot conf=2.3*;Kir21 spec=-29.3;KCNQ2 W236L pot=i
Nc1ccc2nc(-c3ccc(Cl)cc3)[nH]c2c1 | i | 0.01 | nt | nt
CC(C)C(CCNC(=O)CN1C(=O)c2ccccc2C1=O)c1ccco1 (centres undefined) | i | nt | nt | nt
c1ccc(CN2CCN(CCOCCOc3cccc4ccccc34)CC2)cc1 | i | nt | 19.0%* | i
Cc1cc(C)c(S(=O)(=O)Nc2ccccc2-c2ccccc2)c(C)c1 | i | nt | nt | nt
Cc1cc(Cl)cc(C)c1OCCOCCNCc1ccccc1 | i | nt | 14.5%* | i
Cn1cnnc1Sc1ccc(C(=O)OCC(=O)NC2CC2)cc1[N+](=O)[O-] | i | 1.21 | nt | nt
CC(OC(=O)c1cccc(-n2cnnn2)c1)C(=O)Nc1cccc(Cl)c1 (centres undefined) | i | 1.24 | i | i
Cn1c(-c2cccc(Br)c2)cnc1NCc1ccccc1O | i | 5.59* | 75.0%* | i | CHO-K1 Tl ctr=2.7*;KCNQ1 sel pot=8.7*;KCNQ2 pot conf=-13.0;Kir21 spec=-58.9
CC(NC(=O)Cc1ccccc1)c1ccc(F)cc1 (centres undefined) | i | 1 | nt | nt
CSc1nc2ccccc2n1CC(=O)Nc1cc(C(F)(F)F)ccc1N1CCOCC1 | i | nt | nt | nt
COc1ccc(-n2c(C)cc(/C=C3\SC(=S)N(Cc4ccco4)C3=O)c2C)cc1 | i | nt | nt | nt
CCc1ccc(CNC(=O)C2CCN(S(=O)(=O)N3CCC(C)CC3)CC2)cc1 | i | 6.89* | i | i | CHO-K1 Tl ctr=-13.7;KCNQ1 sel pot=-6.7;KCNQ2 pot conf=-7.5;Kir21 spec=-27.8
Cc1cc(Br)c(NC(=O)CN(C)CCOc2ccccc2)c(Br)c1 | i | nt | nt | nt
CN(Cc1ccccn1)C(=O)C1CCC(=O)N(CCc2ccc(Cl)cc2)C1 (centres undefined) | i | 0.06 | nt | nt
CC(C)(C)c1cc(-c2n[nH]c(=S)n2-c2ccccc2F)n[nH]1 | i | 5.3* | i | 154.5%* | CHO-K1 Tl ctr=-4.7;KCNQ1 sel pot=-39.1;KCNQ2 pot conf=43.9*;Kir21 spec=-36.4;KCNQ2 W236L pot=20.2%*
CCCCN1CC2=C(C1=O)C(c1ccc(O)cc1)NC(=O)N2C (centres undefined) | i | 0.06 | nt | nt
COc1cc(Br)c(/C=C/c2ccc3cccc(O)c3n2)cc1OC | i | 0.09 | nt | nt
Cc1cccc(-n2c(=S)[nH]c3sc4c(c3c2=O)CCc2ccccc2-4)c1 | i | 5.61* | i | 195.5%* | CHO-K1 Tl ctr=-10.8;KCNQ1 sel pot=-25.5;KCNQ2 pot conf=-10.4;Kir21 spec=-25.4;KCNQ2 W236L pot=i
COc1ccc(-n2cc(CNCCc3cscn3)c(-c3ccccc3Cl)n2)cc1 | i | nt | nt | nt
CCN(CCCNC(=O)COc1cc(=O)n(C)c2ccccc12)c1cccc(C)c1 | i | nt | 60.0%* | i
Cc1cc(C)c(NC(=O)/C=C\C(=O)O)c(Cl)c1 | i | nt | nt | nt
NC(=S)N=Nc1c(O)n(CCCl)c2ccc(Br)cc12 | i | nt | nt | nt
CC(CCc1ccccc1)NC(=O)Cc1ccccc1 (centres undefined) | i | nt | nt | nt
CCCn1cc(NC(=O)c2cc(-c3ccccc3)on2)cn1 | i | 5.73* | i | i | CHO-K1 Tl ctr=23.8*;KCNQ1 sel pot=-15.0;KCNQ2 pot conf=-59.7
CCOC(=O)c1c(CSc2ccsc2)n(C)c2cc(Br)c(O)c(CN(C)C)c12 | i | nt | 60.5%* | 66.5%*
CC1=C(C(=O)OC2CCCCC2)C(c2ccccc2Br)NC(=O)N1 (centres undefined) | i | 1.73 | nt | nt
CCc1cccc(C)c1NC(=O)CCNC(=O)c1cccc(C)c1 | i | nt | nt | nt
